Compound activity (PubChem)
CYP2C19 activ: human CYP2C19 activators, primary screen, biochemical, luminescence; recombinant CYP2C19, luciferin-H EGE luminescence; active compounds read high; 0 = fully inhibited enzyme, 1 = untreated enzyme; Cytochrome P450 2C19 (Homo sapiens), P33261; 96,000 tested, under 10 active; activation factor at 5 µM;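 active = activation factor of at least 2 at 5 µM in the primary screen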;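 also: 0 = wells with 2.5 mM tranylcypromine and 1 = vehicle-only wells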
Target sequence (P33261 whole entry, looked up): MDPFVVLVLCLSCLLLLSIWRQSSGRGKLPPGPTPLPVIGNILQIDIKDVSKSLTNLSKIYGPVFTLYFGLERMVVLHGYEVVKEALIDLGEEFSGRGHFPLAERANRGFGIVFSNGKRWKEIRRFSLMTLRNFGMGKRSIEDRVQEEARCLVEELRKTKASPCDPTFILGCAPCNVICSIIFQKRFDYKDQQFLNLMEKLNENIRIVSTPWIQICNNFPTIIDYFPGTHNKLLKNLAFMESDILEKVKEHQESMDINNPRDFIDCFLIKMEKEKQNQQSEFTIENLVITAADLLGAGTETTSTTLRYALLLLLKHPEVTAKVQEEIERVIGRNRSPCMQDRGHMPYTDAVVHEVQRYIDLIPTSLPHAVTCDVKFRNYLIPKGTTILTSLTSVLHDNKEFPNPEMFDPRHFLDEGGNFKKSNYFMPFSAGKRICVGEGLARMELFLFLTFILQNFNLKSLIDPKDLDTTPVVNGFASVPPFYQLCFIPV
CYP2C9 activ: human CYP2C9 activators, primary screen, biochemical, luminescence; Cytochrome P450 2C9 (Homo sapiens), P11712; recombinant CYP2C9, luciferin-H conversion; active compounds read high; factor 1 = untreated enzyme, 0 = blocked; activation factor at 5 µM; actives 1.4% (n = 96,000); AID 1024, 2008;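 active = activation factor of 2 or more for CYP2C9 at a 5 µM dose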;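 also: 0 = sulfaphenazole-blocked wells and 1 = vehicle-only wells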
CYP2C19 inh: blockers of cytochrome P450 2C19 activity – biochemical, luminescence, ADME assay, primary screen; CYP2C19 Supersomes, luciferin-H EGE luminescence, 30 min; AID 778, 2007; P33261; inhibition, % at 5 µM; actives 21% (n = 96,000);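 active = CYP2C19 inhibition above a set limit at 5 µM in the primary screen, cut at about 50% in these data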;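 also: plate controls were negative control wells for no effect and 2.5 mM tranylcypromine positive control for full effect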
CYP2C9 inh: blockers of cytochrome P450 2C9 activity – biochemical, luminescence, ADME assay, primary screen | P11712 | CYP2C9 Supersomes, luciferin-H conversion | inhibition, % at 5 µM | actives 20% (n = 96,000) | AID 777, 2007;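 active = blocking of liver enzyme CYP2C9 beyond about 50% at 5 µM, limit read from the data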
Cav3 T inh: Cav3.2 calcium influx blockers – cell-based, Fluo-4 calcium fluorescence, FDSS, MLSMR library, primary screen. Voltage-dependent T-type calcium channel subunit alpha-1H (Homo sapiens), O95180. Cav3.2-expressing cells; active compounds read low. B-score at 10 µM. actives 4% (n = 100,000). AID 449739, 2010;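 active = single-dose well whose peak fluorescence ratio is a statistical outlier from its plate by either plate-standardised score or position-corrected B-score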
Active calls of the source: *; . = no result shown. This is a sample that favours compounds with a hit; in the whole collection about 27% have one here.

SMILES	CYP2C19 activ	CYP2C9 activ	CYP2C19 inh	CYP2C9 inh	Cav3 T inh
CCOc1nc(-c2ccncc2)nc2ccccc12	.	.	.	.	-0.228
CCOC(=O)c1cccnc1SC(CC)C(=O)NCc1ccco1 (centres undefined)	0.3	0.3	68.0*	70.4*	-0.353
Cc1ccc(N(CCCCN2C(=O)c3ccccc3C2=O)C(=O)c2cccc([N+](=O)[O-])c2)cc1	0.4	0.4	64.3*	61.0*	-2.9
CCCCNC(=O)c1ccc2c(OCC)n(CCCC)nc2c1	0.9	1	12.8	2.2	-1.71
CCCCc1cc(=O)oc2cc(OCC(=O)N(CC)CC)c(Cl)cc12	1.1	0.8	-9.5	17.3	-3.06*
CCN=C(N/N=C/c1ccc([N+](=O)[O-])cc1)SC	0.6	0.7	43.2	27.1	-0.0743
CCOc1ccc(NC(=O)c2cnsn2)cc1	0.4	0.6	62.3*	41.6	-0.00932
C=CCNC(=S)N1CCN(c2ncc3c(=O)c(C(=O)O)cn(CC)c3n2)CC1	1.1	1.1	-11.4	-5.1	0.355
COc1ccc(-c2cc(-c3ccccc3O)[nH]n2)cc1OC	0.6	0.8	42.6	23.1	-1.71
NC(=O)CC12CC3CC(C1)CC(CC(N)=O)(C3)C2	1	0.9	-0.2	7.6	0.66
CN1CCN(C2=C(Cl)C(=O)N(c3cccc(Cl)c3)C2=O)CC1	0.8	0.9	15.0	11.4	-1.1
CC(C)Oc1ccccc1-c1nc(SCC(=O)O)n[nH]1	1	1.1	-1.5	-6.8	0.643
COc1cc(/C=N/NC(=O)CSc2cc(C)c(Br)cc2C)ccc1O	1	0.2	4.8	76.1*	-1.27
Cc1cccc(-c2nnc(SCC#N)n2-c2ccccc2)c1	0.5	0.6	51.4*	35.6	1.86
O=C(CCCN1C(=O)c2ccccc2C1=O)NCC1CCCO1 (centres undefined)	1	1	-2.7	-2.2	-0.313
Brc1ccccc1-c1nnc(COc2cccc3cccnc23)o1	0.1	2.9*	91.2*	-186.9	0.324
Cn1c(=O)c(=O)n(C)c2cc(S(=O)(=O)Nc3ccc4c(c3)OCCO4)ccc21	1	0.5	-1.5	53.6*	.
CCOc1cc(NC(=O)c2ccccc2C)c(OCC)cc1NC(=O)C1=Cc2ccccc2OC1	0.9	0.9	13.5	11.7	0.151
COc1ccc(/C=N/NC(N)=S)cc1OC(=O)c1ccccc1	0.9	0.5	6.2	46.9	-4.16
O=c1cc(-c2c(F)c(F)c(F)c(F)c2F)oc2c(F)c(F)c(F)c(F)c12	0.9	0.9	7.1	9.2	2.55
O=C(CN(C1CCCCC1)S(=O)(=O)c1ccccc1)NCc1ccco1	.	.	.	.	1.52
CCc1ccc(-c2nc(CSCC(=O)NCCCN3CCCC3=O)c(C)o2)cc1	0.9	0.1	14.0	87.7*	0.653
Cc1c(Br)cc(C(=O)OC2CCN(C)CC2)c(C)c1C	0.8	2.3*	21.9	-126.2	0.729
CCN(Cc1ccccc1)C(c1cccc(C#N)c1)c1nnnn1C(C)(C)C (centres undefined)	0.3	0.1	72.4*	91.0*	-2.24
COc1cc2c(=O)n(CC3CCCO3)c(=O)n(CC(=O)Nc3cccc(Cl)c3)c2cc1OC (centres undefined)	0.4	0.2	63.0*	84.7*	.
SMILES	CYP2C19 activ	CYP2C9 activ	CYP2C19 inh	CYP2C9 inh	Cav3 T inh
Cc1ccc(C)c(NC(=O)c2ccc(N(C)S(C)(=O)=O)cc2)c1	0.9	0.5	14.2	51.4*	0.323
CSCCC(NC(=O)OC(C)(C)C)C(=O)NC(CC(C)C)C(N)=O (centres undefined)	1	1	4.8	1.1	-0.27
Cc1ccc(C(=O)c2ccc([N+](=O)[O-])cc2)cc1C	0.8	0.7	21.9	25.8	0.0172
CCOC(=O)c1c(N)sc(C(=O)N2CCCC(C(N)=O)C2)c1C (centres undefined)	.	.	.	.	0.0489
CCOc1cc(CNc2cccc3ccccc23)cc(Br)c1OCC(=O)NC(C)(C)C	0.3	0.3	65.4*	69.8*	-1.9
COc1ccc(CN(C(=O)CSc2nnc(-c3c[nH]c4ccccc34)o2)c2ccc(F)cc2)cc1OC	.	.	.	.	-0.124
COc1ccc(S(=O)(=O)Oc2ccc3c(c2)O/C(=C\c2cccnc2)C3=O)cc1	0.3	0.1	74.8*	91.9*	0.166
COC(=O)c1[nH]c2ccc(C)cc2c1NC(=O)CCN1CCN(C2CCCCC2)CC1	0.9	1.1	5.3	-7.3	0.508
CCOC(=O)N1CCC(Nc2c(NCCCN(CC)CC)c(=O)c2=O)CC1	1.1	1.1	-5.4	-9.5	-0.361
CC1=NN(c2ccccc2)C(=O)/C1=C\c1c(C)[nH]n(-c2ccccc2)c1=O	1	0.5	-4.7	50.9*	-0.0499
Cc1cc2cc3c(cc2nc1SCC(=O)OC(C)C)OCCO3	1	0.9	2.3	9.5	-0.649
COc1ccc(S(=O)(=O)N(CC(=O)NCc2ccco2)C2CCCCC2)cc1OC	0.1	0.6	85.7*	40.3	-1.56
CCCCC(=O)NNC(=S)NC(=O)c1cccc([N+](=O)[O-])c1	0.9	0.7	7.0	25.4	-3.36
Cc1ccc2[nH]c3c(c2c1)CN(C(=O)CN1c2ccc(F)cc2CCC1C)CC3 (centres undefined)	0.7	0.5	28.8	46.3	-0.267
CON/C=C(\C=Nc1ccc(Cl)cc1)c1ncc(C(F)(F)F)cc1Cl	1.1	1.1	-13.3	-6.6	-0.48
Cc1c(C(=O)N2CCN(c3ccccc3F)CC2)sc2ncn(CC(=O)N3CCOCC3)c(=O)c12	1	0.9	2.6	10.6	.
CSC1=C(C#N)C(c2cccs2)CC(=O)N1C (centres undefined)	0.8	1	22.9	-1.4	.
CN(C)CCNC(=O)CN1C(=O)COc2ccc(C(C)(C)C)cc21	1.1	1	-6.6	-2.5	0.0334
Cn1c(=O)c2c(nc(-n3ccnc3)n2Cc2ccc(Cl)cc2Cl)n(C)c1=O	0.4	0.2	60.3*	80.2*	0.0484
CSCCC(NC=C1C(=O)OC(C)(C)OC1=O)C(=O)O (centres undefined)	1	0.9	0.3	11.2	-0.681
Cc1ccc(/C=C/c2nc3ccccc3s2)s1	0.3	0.8	72.1*	24.4	-0.95
CCOC(=O)NC(=O)/C(C#N)=N\Nc1ccc(Cl)cc1	1.1	0.9	-9.6	10.6	-5.09*
CS(=O)(=O)N1N=C(c2ccc(Cl)cc2)CC1c1cccs1 (centres undefined)	0.1	0.4	94.3*	56.0*	-0.626
Cc1ccc(S(=O)(=O)N2CCN(c3nc(C)c4c(c3C#N)CC(C)(C)OC4)CC2)cc1	0.2	0.2	76.7*	83.0*	-2.16
O=C(Nc1nc2ccccc2s1)C1CC(=O)N(c2ccc(Cl)cc2)C1 (centres undefined)	0.8	0.5	20.2	54.4*	-4.69*
C=CCn1c(CCNC(=O)c2ccc(Cl)c(Cl)c2)nnc1SCCOc1ccc(OC)cc1	0.6	0.4	42.8	60.1*	-4.44
CCCn1c(-c2ccc(F)cc2)cnc1SCC(=O)O	0.9	0.9	5.6	13.8	0.95
CC(=O)Nc1ccc(S(=O)(=O)N(C)CC(=O)NC2=NCCS2)cc1	1.2	0.9	-17.9	14.1	.
